Screening data (PubChem BioAssay)
The full list was thinned out, with hits kept by preference.
Dicer processing: inhibitors of human Dicer processing of pre-microRNA | Q9UPY3 | cat-ELCCA pre-miR-21 Dicer processing, chemiluminescence; hits give high values | z-score at 25 µM | 47,000 compounds, 6% hits; in the data active = z-score above about 3, passing the limit was not always enough;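 also: higher signal means more uncleaved substrate so more Dicer inhibition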
Of the large screens only hits and unclear results are named; the others gave an inactive call.

Cc1ncc(-c2nnnn2-c2ccc(Cl)cc2)c(-c2ccccc2)n1	none
CC12CN3CC(C)(CN(C1)C3c1ccc(Cl)cc1)C2 (stereo not drawn)	Dicer processing 5.1
CC1CCCC(C)N1C(=O)Cn1cc(C(=O)C2CCCCC2)c2ccccc21 (stereo not drawn)	none
O=S(=O)(c1ccccc1)c1nc(-c2ccc(Cl)cc2)oc1N1CCOCC1	none
COc1ccc(/C=C/c2nc3ccccc3n2C)cc1	none
COc1cc(C(=O)Oc2c(Cl)cc(Cl)cc2C=Nc2ccc([N+](=O)[O-])cc2C#N)cc(OC)c1OC	none
CCOC(=O)c1c(NC(=O)CN(CC)CC)sc2c1CCCC2	none
S=C(NNc1c(Cl)cncc1Cl)Nc1ccc(Cl)cc1Cl	Dicer processing 6.7
CCCCc1c(C)nc(N)[nH]c1=O	none
CCCCOC(=O)/N=C/c1c(O)c2ccccc2oc1=O	none
CS(=O)(=O)n1nccc1-c1ccc(Oc2cccc(Cl)c2C#N)cc1	none
COc1ccc(C2CC(=O)C3=C(C2)NC(C)=C(C#N)C3c2ccc(Br)cc2)cc1 (stereo not drawn)	none
c1ccc(Cn2c(NCc3ccco3)nc3ccccc32)cc1	Dicer processing 3.7
COC(=O)c1csc(S(=O)(=O)N=S(C)(=O)c2ccc(C(F)(F)F)cn2)c1OC (stereo not drawn)	none
O=C1C2C3c4ccccc4C(CO)(c4ccccc43)C2C(=O)N1c1ccccc1Cl (stereo not drawn)	none
C=CCOc1c(Cl)cc(C2C(C#N)=C(N)Oc3cc(O)ccc32)cc1OC (stereo not drawn)	none
Cc1onc(-c2c(F)cccc2Cl)c1-c1ncc(-c2ccc(Br)cc2)o1	none
COc1ccc(OC)c(C2C3=C(CC(C)(C)CC3=O)NC3=C2C(=O)c2ccccc23)c1 (stereo not drawn)	none
Cc1[nH]n(-c2ccccc2)c(=O)c1N=Nc1ccc(Br)cc1	none
O=C(Nc1nc2c(s1)CCCC2)C(=O)c1c(-c2ccccc2)cc2ccccn12	none
CN(C)C(=S)Cc1ccc(Cl)cc1	none
CCS(=O)(=O)n1nc(-c2ccco2)nc1SCc1ccccc1	none
CCc1c(C)[nH]c2ccc([N+](=O)[O-])cc12	none
CCCCCc1nc2scc(-c3ccc(OC)c(OC)c3)c2c(=O)o1	none
COCCCn1c2c(c(=O)[nH]c1=O)C(c1ccc(F)cc1)C1=C(N2)c2ccccc2C1=O (stereo not drawn)	none
COc1ccc(-c2nnc3c4ccccc4c(C)nn23)cc1S(=O)(=O)N(C)C1CCCCC1	none
CCOC(=O)C(C)Oc1ccc2c(=O)c(Oc3cc(C)cc(C)c3)coc2c1 (stereo not drawn)	none
O=C(c1cccnc1)N(c1ccc2oc(=O)sc2c1)S(=O)(=O)c1cccs1	Dicer processing 6.1
CCCCCOC(=O)C1=C(C)NC2=C(C(=O)CCC2)C1c1ccc(OC)c(Br)c1 (stereo not drawn)	none
Cc1nc2ccccc2n1CCN1CCOCC1	none
O=c1cc(CSc2ccc(Cl)cc2)nc2nc[nH]n12	Dicer processing 4.4
CCN(CC)S(=O)(=O)c1ccc2c(c1)C(=O)c1cc(S(=O)(=O)N(CC)CC)ccc1-2	none
O=C(O)c1c2ccccc2nc2ccccc12	none
CCCCCCSC1=C(C#N)C(c2cccc(Cl)c2)CC(=O)N1 (stereo not drawn)	none
Cc1ccc2oc(-c3ccccc3Cl)c(O)c(=O)c2c1	none
COc1ccc(OC)c(S(=O)(=O)N(C(=O)C(C)C)c2ccc3oc(=O)sc3c2)c1	none
CCOC(=O)CN(C(=O)CSc1nc(C)cc(C)c1C#N)c1ccccc1C	none
CN(CCc1ccccn1)Cc1cccc(F)c1	Dicer processing 3.5
Cc1nnc(SCC(=O)Nc2sc3c(c2C#N)CCCC3)s1	Dicer processing 3.4
Clc1cccc(CN2CCN(Cc3ccco3)CC2)c1	none
COc1cccc2c1OC(C(C)C)N1N=C(c3cc(Cl)ccc3O)CC21 (stereo not drawn)	none
CCOC(=O)c1cnc2cc(C)ccn2c1=O	none
Cc1cc(NC(NC(=O)c2ccccc2C)(C(F)(F)F)C(F)(F)F)no1	none
O=C(COc1ccccc1Br)c1ccc(O)cc1O	Dicer processing 3.2
O=C(CSc1nc2ccccc2nc1N1CCOCC1)NC1CCCC1	none
Cc1c(C(=O)N(Cc2ccccc2)C2CCS(=O)(=O)C2)oc2ccccc12 (stereo not drawn)	none
O=C(c1ccccc1)c1cc(Cl)ccc1NC(=S)Nc1ccc(F)cc1	none
COc1ccc(-n2nc3ccc(N)cc3n2)cc1	none
Cn1c(=O)c2c(nc(SCc3cc4c(cc3Cl)OCO4)n2C)n(C)c1=O	none
COc1ccc(Cc2nn3c(-c4ccccc4)nnc3s2)cc1	none
CCOc1ccc(C2C(C(=O)OC(C)C)=C(C)NC3=C2C(=O)CCC3)cc1OC (stereo not drawn)	none
O=C(NNc1cccc(C(F)(F)F)n1)c1c(F)cccc1F	none
O=C(Nc1ccc(Cl)cc1Cl)Nc1cnn(-c2ccc(Cl)cc2)c1C(F)(F)F	none
COC(=O)CSC1=C(C#N)C(c2cccc(Cl)c2)CC(=O)N1 (stereo not drawn)	none
COc1c(Cl)cc([N+](=O)[O-])c(OC)c1C(=O)O	none
CC(C)(C)c1ccc(OCC(=N)N)cc1	none
CCOC(=O)C1CCN(c2sccc2[N+](=O)[O-])CC1	none
CC(=O)OCC1OC(n2ccc(=O)[nH]c2=O)CC1OC(C)=O (stereo not drawn)	none
COc1ccc(C(=O)N2CCSC2=S)cc1	none
CCOC(=O)c1c(C)n(-c2ccc(N(C)C)cc2)c2ccc(OCC(N)=O)cc12	Dicer processing 4.6
COCCOC(=O)C1=C(C)NC2=C(C(=O)CC(c3cccs3)C2)C1c1ccc(O)cc1 (stereo not drawn)	Dicer processing 3
CC(C)(C)c1ccc(-c2ncc(-c3cccc([N+](=O)[O-])c3)s2)cc1	none
Cn1c(=O)c2c(nc(Cl)n2Cc2cccc(Cl)c2)n(C)c1=O	none
CC1=C(C)CC2C(=O)N(c3ccc(Oc4ccc(Cl)cc4)cc3)C(=O)C2C1 (stereo not drawn)	Dicer processing 3.3
Cc1cc(C)c2nc(Nc3nc(C)cc(=O)[nH]3)nc(C)c2c1	none
CCOc1cc(C2Nc3c(C)cc(C)cc3-c3cc(C)nn32)ccc1O (stereo not drawn)	none
